Screens deposited in PubChem by National Center for Advancing Translational Sciences (NCATS).
Anesthetic bind – candidate novel general anesthetic via apoferritin binding | P02791 | apoferritin/1-aminoanthracene competitive binding, fluorescence | Potency, µM (titrated, usually from 77.5 µM), for inactives: at the highest dose activity change, negative = displacement, actives largely listed as inhibitors | 0.074% of 350,000 active | AID 485281; further: nearly all actives have a fitted effect of over 20% in size
Target sequence (P02791 2-175 limits assumed): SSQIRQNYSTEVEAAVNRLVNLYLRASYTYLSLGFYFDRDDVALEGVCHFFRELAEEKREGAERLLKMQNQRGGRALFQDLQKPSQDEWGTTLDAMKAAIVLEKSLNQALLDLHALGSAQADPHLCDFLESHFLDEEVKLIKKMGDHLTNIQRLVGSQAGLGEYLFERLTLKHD
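Concentration-response curves derived by four-parameter Hill fitting of normalized fluorescence, where compounds displaced 1-AMA from 10 uM horse apoferritin following a brief 10 min room-temperature incubation; propofol titration acted as positive control.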
TrxR1 substrate – rat thioredoxin reductase 1 substrate activity | Potency, µM (top dose mostly 114 µM), for inactives: at the top dose activity change, negative = substrate turnover | AID 588456 | O89049 | purified TrxR1 substrate turnover, NADPH consumption readout | 0.01% of 390,000 active; further: nearly all actives have a fitted effect of over 50% in size
Target sequence (O89049 whole entry, looked up): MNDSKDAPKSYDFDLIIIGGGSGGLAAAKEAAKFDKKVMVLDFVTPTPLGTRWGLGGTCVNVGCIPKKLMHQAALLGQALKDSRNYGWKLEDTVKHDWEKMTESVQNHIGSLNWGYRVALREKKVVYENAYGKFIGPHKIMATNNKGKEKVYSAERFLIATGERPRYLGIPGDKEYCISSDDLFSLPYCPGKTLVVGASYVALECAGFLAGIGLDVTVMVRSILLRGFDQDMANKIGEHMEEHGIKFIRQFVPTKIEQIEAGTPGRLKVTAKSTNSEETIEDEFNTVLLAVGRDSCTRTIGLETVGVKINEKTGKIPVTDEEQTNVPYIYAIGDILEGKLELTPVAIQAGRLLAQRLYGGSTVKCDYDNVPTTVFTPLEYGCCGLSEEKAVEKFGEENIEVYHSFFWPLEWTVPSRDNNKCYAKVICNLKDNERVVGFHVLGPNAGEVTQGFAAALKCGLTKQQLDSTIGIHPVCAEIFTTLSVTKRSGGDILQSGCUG
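Rat TrxR1, dispensed at 90 nM, was prereduced with 400 uM NADPH (final) for 5 min at ~22 deg C, then incubated with compound 15 min before 400 uM selenite. A first-read NADPH fluorescence drop versus no-compound background flagged substrates.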
rTrxR1 inhibitor – blocks rat thioredoxin reductase 1; recombinant rTrxR1, NADPH fluorescence consumption, selenite substrate; AID 588453; Potency, µM (top dose mostly 114 µM), for the others: at the highest dose activity change, negative = inhibition, actives largely listed as inhibitors; O89049; 1% of 390,000 active; further: nearly all actives have a fitted effect of over 65% in size
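Rat TrxR1 (90 nM in the dispensed reagent) was pre-reduced with 400 uM NADPH for 5 min at room temperature, then incubated with compound for 15 min. After 400 uM selenite was added, NADPH fluorescence (Ex 340/Em 450 nm) was followed for 8 min.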
PKM2 activator – increases activity of human pyruvate kinase M2. P14618. purified PKM2, Kinase-Glo ATP luminescence, activation; response scale: 0% is enzyme alone, no compound. Potency, µM (doses to about 57.5 µM), inactives show at the top dose activation, actives largely listed as activators. 0.34% of 260,000 active. AID 1631; further: nearly all actives have a fitted effect of over 55% in size
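Kinase-Glo luminescence reports ATP generated from ADP (0.1 mM) and PEP (0.5 mM) by purified hPK-M2 after 1 h at room temperature, pH 7.2 imidazole buffer; intermediate enzyme activity allows detecting inhibitors and activators.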
GALK inh – inhibitors of human galactokinase; 0.007% of 270,000 active; Purified GALK, Kinase-Glo residual ATP luminescence; P51570; Potency, µM (highest dose often 57.5 µM), without a hit: at the highest dose activity change, negative = inhibition, hits mostly inhibitors
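Quantitative HTS: GALK 5 nM, ATP 35 uM, galactose 100 uM, 1 h room temperature, then luciferase-based ATP detection.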
mIDH1 inhibitor – inhibitors of human mutant IDH1 R132H. IDH1-R132H enzyme, NADPH consumption, diaphorase/resazurin fluorescence. Potency, µM (doses to about 76.6 µM), for the others: top-dose activity change, negative = inhibition, most hits filed as inhibitors. 0.093% of 390,000 active. AID 602179; further: nearly all actives have a fitted effect of over 65% in size
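IDH1-R132H (0.5 ug/mL dispensed) in pH 7.5 Tris buffer was preincubated 30 min with compound, then given a substrate mix of 0.016 mM NADPH and 2 mM alpha-KG for 80 min at room temperature; remaining NADPH was read by diaphorase/resazurin fluorescence.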
* marks the source's active call; other numbers are inactive results; ? = inconclusive; . = no result shown; [ ] = dose if it differs, or a comment. Rows were chosen to be rich in hits. Some 1.3% of all compounds tested hit in one or more screens of this group. The call rests on the fitted dose curve; in most records, active means well fitted curve in the direction sought with a large enough effect; inconclusive means small, poorly fitted or top-dose-only effect, or another doubt; inactive means no such curve, though single readings can be large; an effect the other way counts as inactive or inconclusive. On the % scale 0 is the no-effect control and ±100 the full control effect; potency means the concentration at half of the fitted maximal effect.

SMILES	Anesthetic bind	TrxR1 substrate	rTrxR1 inhibitor	PKM2 activator	GALK inh	mIDH1 inhibitor
CC(=O)Nc1ccc(-c2csc(N/N=C(/C)c3ccccc3)n2)cc1	2%	1%	?	0%	-2%	-1%
COC(=O)C1=C(C)N(c2ccc(Cl)c(Cl)c2)C(=O)C1	4%	-1%	50µM*	8%	-3%	6%
CC1CCN(C(=O)Nc2ccc3nc(-c4ccco4)c(-c4ccco4)nc3c2)CC1	.	-15%	4µM*	.	.	.
Cc1ccc(C)n1-c1ccc(C(=O)NCc2ccncc2)cc1	-3%	0%	45µM*	-3%	10%	6%
O=C1CS(=O)(=O)C2(C(=O)N(Cc3cccc(F)c3)c3ccccc32)N1c1ccccc1 (configuration not stated)	7%	-8%	22%	.	.	11%
CCn1c(=O)c2cc(C(=O)NCCc3cccc(C)c3)sc2c2ccccc21	-1%	11%	22%	.	.	1%
O=C(NCc1ccccc1Cl)C1CCN(S(=O)(=O)c2ccc3c(c2)CCCN3C(=O)C2CCC2)CC1	3%	3%[57.1 µM]	14%[57.1 µM]	.	.	24%
COc1ccccc1-n1ncc2c(=O)[nH]c(SCC(=O)Nc3cccc(F)c3)nc21	-8%	-2%[57.1 µM]	7%[57.1 µM]	.	.	-7%
Cc1cnc(C(=O)OCC(=O)C23CC4CC(CC(C4)C2)C3)cn1	?	7%	37%	1%	7%	4%
CCn1c(SCC(=O)c2ccc3c(c2)OCCO3)nnc1-c1ccco1	-20%	1%	50µM*	22%	2%	14%
CCCc1nnc(NC(=O)CSc2nnc3c4ccccc4n(CC)c3n2)s1	?	-3%	16%	.	.	3%
CCOc1ccccc1C(=O)Nc1cc2c(cc1N1CCCC1)n(CC)c(=O)n2CC	-10%	-10%	-17%	.	-5%	46µM*
O=C(O)c1cc2c(s1)-c1ccccc1CC2	3%	545%	-15%	-10%	-3%	4%
CCOC(=O)c1cccc(NC(=O)CCS(=O)(=O)c2ccc(Br)s2)c1	-11%	-2%	5%	0%	1%	-14%
Cc1ccccc1NC(=O)c1cccc2c(=O)c3c([nH]c12)CCCC3	-3%	-4%	-1%	.	.	-7%
CN(Cc1ccc(Cl)cc1)C(=O)CCl	-9%	3%	6.3µM*	-1%	-2%	11%
Cn1ncc(S(=O)(=O)Cc2ccccc2)c(Br)c1=O	.	21%[57.1 µM]	0.95µM*	.	.	.
CCn1c(SCC(=O)Nc2cccc(C)c2)nc2nc3c(cc2c1=O)COC(C)(C)C3	1%	-20%[57.1 µM]	14%[57.1 µM]	14µM*	0%	1%
O=C(O)/C=C/C(=O)Nc1ccccc1SC(F)(F)F	0%	1%	35µM*	?	-2%	3%
CCOc1ccc(N2C(=O)CC(Sc3ccccc3C(=O)O)C2=O)c([N+](=O)[O-])c1 (configuration not stated)	-8%	5%	28µM*	?	-1%	14%
O=Cc1c(Cl)nc2ccccn2c1=O	-12%	21%	18µM*	-1%	-1%	5%
Cn1ccnc1C(O)c1cc(C(C)(C)C)c(O)c(C(C)(C)C)c1 (configuration not stated)	-22%	1%	32µM*	?	2%	-1%
Cc1c(NC(=O)C(C)(C)Oc2ccc(Cl)cc2)cccc1-c1nc2ccccc2o1	37%	2%	14%	.	.	-2%
Cc1ccc(-c2nc3ncccn3c2Nc2ccccc2C)o1	-15%	-1%	?	11µM*	-1%	4%
CCn1c(=O)n(CC)c2cc(N3CCCC3)c(NC(=O)c3ccccc3OC)cc21	-4%	1%	0%	0%[0.46 µM]	-2%	-13%
SMILES	Anesthetic bind	TrxR1 substrate	rTrxR1 inhibitor	PKM2 activator	GALK inh	mIDH1 inhibitor
CCCCSc1nc(NCc2ccco2)c2c3c(sc2n1)COC(C)(C)C3	?	5%	-12%	1%	0%	-1%
O=C(NC(=S)Nc1cccc([N+](=O)[O-])c1)c1ccco1	5%	-1%[57.1 µM]	-11%[57.1 µM]	5%	3%	2%
COc1ccc(C)cc1NC(=O)C1COc2ccccc2C1 (configuration not stated)	?	0%[57.1 µM]	15%[57.1 µM]	.	.	-8%
COc1ccc(NC(=O)CCS(=O)(=O)c2nc(-c3cccs3)cc(C(F)(F)F)n2)cc1	-11%	13%[2.29 µM]	13µM*	.	.	-6%
O=C(O)COc1ccccc1C(Nc1cccnc1)c1cc(Cl)c2cccnc2c1O (configuration not stated)	28µM*	1%[57.1 µM]	0.56µM*	21%	-1%	?
Cc1ccc(OCCCn2ccnc2)cc1C	18µM*	5%	16%	-1%	0%	3%
Cc1ccc(/C=C/C(=O)N2CC(=O)Nc3ccccc32)o1	-6%	-10%	79µM*	17%	12%	-8%
COc1ccc(C(=O)NCCCn2ccnc2)cc1	-19%	5%[57.1 µM]	13%[57.1 µM]	3%	8%	2%
Cc1ccc(CN(CC2CCCO2)C(=O)CN2C(=O)C(C(C)C)Oc3ccccc32)o1 (configuration not stated)	?	-2%	10µM*	32µM*	5%	9%
CCC(C)Sc1cc(C)c(C#N)c2nc3ccccc3n12 (configuration not stated)	11%	-7%	4%[57.1 µM]	-18%	-2%	?
COc1cc(/C=C2\SC(=O)N(c3cccc(Cl)c3)C2=O)cc([N+](=O)[O-])c1O	-21%	-21%[57.1 µM]	-22%	7.9µM*	5%	22%
COc1ccc(S(=O)(=O)N2CCCN(CC(=O)Nc3ccc(OC)c(Cl)c3)CC2)cc1	0%	5%	50µM*	20µM*	-3%	6%
COc1ccccc1NC(=S)NN=C(C)c1ccccn1	.	-6%	11µM*	.	.	7%
CC(=O)N1CCc2cc(S(=O)(=O)CCC(=O)NCc3ccc(C)o3)ccc21	-7%	8%	50µM*	.	1%	-5%
CCOC(=O)c1ccc(CC(=O)c2ccc(O)cc2O)o1	-10%	13%[57.1 µM]	-6%[57.1 µM]	5%	-2%	-14%
CCOC(=O)/C=C/C(=O)OCC(=O)Nc1ccc(Cl)cc1Cl	-10%	9%[57.1 µM]	?	1%	1%	-2%
CCOc1cc(C(Nc2cc(C)ccn2)c2ccc3cccnc3c2O)ccc1OC (configuration not stated)	-7%	-7%	1.3µM*	.	.	0%
O=C1CCCC2=C1C1(CCCCC1)N=C(Nc1nc3ccccc3o1)N2	2%	6%	16%	2%	22µM*	-2%
N#Cc1nc(-c2ccccc2)cc(-c2ccccc2)n1	.	6%	8%	.	.	.
